Measured values published in PubChem BioAssay (NCATS).
Where “and” joins values, the source holds several entries; their conditions need not be identical. Identical values can stand only once. A number with no mark means an inactive call. Calls of active or inactive are those of the source. Unless noted, calls follow the shape of the dose curve; as a rule, active = well fitted curve in the direction sought with a large enough effect; inconclusive = small, poorly fitted or top-dose-only effect, or another doubt; inactive = no such curve, though single readings can be large; an effect the other way counts as inactive or inconclusive.

Tests used:
[1] = MultiTox-Fluor Cytotoxicity Assay - LYMP1-001 - Dead Cells (AID 946); also: potency is read from the fitted curve at half-maximal effect
Method in brief: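 AC50 from Hill fit of concentration-response; data normalized to DMSO (basal) and 15 uM tetraoctylammonium bromide (100%). LYMP1-001 lymphoblastoid cells, 2500/well, 16 hr compound at 37 C; dead-cell protease fluorescence, Ex/Em 485/520.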

[2] = MultiTox-Fluor Cytotoxicity Assay - LYMP1-002 - Dead Cells (AID 960); also: nearly all actives have a fitted effect of over 60% in size; also: potency is read from the fitted curve at half-maximal effect
Method in brief: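 Human lymphoblastoid cells (LYMP1-002), 2500/well in complete medium, were exposed to compounds for 16 hr at 37 C. Dead-cell protease activity was read as bis-AAF-R110 fluorescence (Ex/Em 485/520), normalized to DMSO and 15 uM tetraoctylammonium bromide; AC50 from Hill fits.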

[3] = Cell Viability - LYMP2-004 (AID 966); also: nearly all actives have a fitted effect of over 65% in size; also: potency is read from the fitted curve at half-maximal effect
Method in brief: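 Human lymphoblastoid cells (2500/well) in complete medium were treated with compounds for 24 hr at 37 C, then intracellular ATP was measured by CellTiter-Glo luminescence. AC50 values came from Hill-equation fits of concentration-response data.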

[4] = molecular target: Glucocorticoid receptor (Homo sapiens) (UniProt P04150); experiment: qHTS assay for small molecule agonists of glucocorticoid receptor signaling (AID 588532; active = well fitted curve in the direction sought with a large enough effect in the signal ratio, with a control signal flat; inconclusive = small, poorly fitted or top-dose-only effect, or a change in a side signal; inactive = no such curve, though single readings can be large or run the other way; the % refers to the signal ratio; also: potency is read from the fitted curve at half-maximal effect;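 as to activation: 100% = dexamethasone at 0.1 µM and 0% = DMSO only wells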); conditions: HeLa MMTV-bla, beta-lactamase ratio, agonist, 18 h; activation: stronger effect = higher value, percent of dexamethasone control, DMSO zero
Method in brief: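 Agonist-mode qHTS: GRE-driven beta-lactamase in HeLa cells exposed 18 h to titrated compounds (up to 92 uM), then CCF4 ratio read after 2 h at RT; Hill-fitted EC50, efficacy relative to 0.1 uM dexamethasone.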

[5] = molecular target: Peroxisome proliferator-activated receptor delta (Homo sapiens) (UniProt Q03181); experiment: qHTS assay for small molecule agonists of peroxisome proliferator-activated receptor delta signaling (AID 588534; calls by dose curve;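 also: 0% = DMSO basal wells and 100% = positive control agonist at 10 µM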)
Method in brief: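 Cell-based beta-lactamase reporter assay run in agonist mode: cells seeded and incubated 5 hrs at 37 C, compounds added and incubated 18 hrs at 37 C. CCF4 dye fluorescence read after 2 hrs at RT; EC50 and efficacy from Hill fits.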

[6] = molecular target: Vitamin D3 receptor (Homo sapiens) (UniProt P11473); experiment: qHTS assay for small molecule agonists of vitamin D receptor signaling (AID 588543; calls by dose curve;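 also: 0% = DMSO basal and 100% = reference agonist control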)
Method in brief: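 VDR-UAS-bla HEK293T cells, 2000/well, 2% charcoal-stripped FBS; compound titration 16 h at 37 C; CCF4 beta-lactamase ratio read. Normalized to 50 nM 1-alpha,25-dihydroxyvitamin D3 (100%) and DMSO; Hill fit gives EC50, efficacy.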

[7] = molecular target: Voltage-gated inwardly rectifying potassium channel KCNH2 (Homo sapiens) (UniProt Q12809); experiment: qHTS Assay for Small Molecule Inhibitors of the Human hERG Channel Activity (AID 588834);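 also: lower thallium flux fluorescence means stronger hERG block; nearly all actives have a fitted effect of over 50% in size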; also: potency is read from the fitted curve at half-maximal effect
Method in brief: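 U2OS cells BacMam-transduced with hERG, 2000 cells/well, compound ~10 min at 37 °C before stimulation buffer. FluxOR thallium flux fluorescence read kinetically on FDSS; decrease indicates block; AC50 from Hill fits.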

[8] = qHTS assay for small molecule agonists of the antioxidant response element (ARE) signaling pathway (AID 651741; active = well fitted activation curve with a large enough effect in the signal ratio; inconclusive = small, poorly fitted or top-dose-only effect, or effect the other way, or a change in a side signal; the % refers to the signal ratio; also: potency is read from the fitted curve at half-maximal effect)
Method in brief: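 Seeding 2,000 ARE-bla HepG2 cells per well preceded a 5 h incubation at 37 C/5% CO2 and a 16 h compound exposure at 37 C. Beta-lactamase reporter activity was then quantified by fluorescence after 2 h with LiveBLAzer B/G FRET substrate.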

[9] = qHTS assay for small molecule disruptors of the mitochondrial membrane potential - 1 hr assay (AID 651754; calls by dose curve; also: nearly all actives have a fitted effect of over 35% in size; also: potency is read from the fitted curve at half-maximal effect)
Method in brief: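 HepG2 cells, attached overnight at 37C, were exposed to compound or DMSO vehicle for 1 hr at 37C, 5% CO2, then stained with Mito-MPS dye for 30 min. Red aggregate versus green monomer fluorescence reports membrane potential.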

[10] = molecular target: Nuclear receptor ROR-gamma (Homo sapiens) (UniProt P51449); experiment: qHTS assay for small molecule antagonists of the retinoid-related orphan receptor gamma (ROR-gamma) signaling pathway (AID 651802); also: nearly all actives have a fitted effect of over 60% in size; also: potency is read from the fitted curve at half-maximal effect
Method in brief: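 CHO cells carrying TET-inducible ROR-gamma and an ROR response element–luciferase reporter were exposed to compound, then induced with doxycycline. After 16hr at 37C, luminescence was read; lower signal indicates antagonism.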

[11] = qHTS assay for small molecule antagonists of the retinoid-related orphan receptor gamma (ROR-gamma) signaling pathway - cell viability counter screen (AID 720652; active = well fitted curve in the direction sought with a large enough effect in the repeat runs; inconclusive = weak or mixed curves; inactive = no such curve, though single readings can be large; an effect the other way counts as inactive or inconclusive;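 also: compound exposure lasted 16 hr before ATP read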; also: potency is read from the fitted curve at half-maximal effect)
Method in brief: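 Counter screen in CHO cells carrying TET-inducible ROR-gamma and an ROR response element-luciferase reporter; cells plated 5 hr, compound pinned, doxycycline added, then 16 hr at 37 C. Viability read as intracellular ATP by CellTiter-Glo luminescence.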

[12] = qHTS assay for cell viability of HEK293 cells (AID 743288); conditions: ATP luminescence (CellTiter-Glo), 18 h; max response: stronger effect = lower value; also: % is scaled to controls: 0 for no effect and ±100 for the full control effect; nearly all actives have a fitted effect of over 50% in size
Method in brief: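 Parental HEK293 cells, 2,000 per well, preincubated at least 5 h at 37 C, then exposed to compounds in DMSO for 18 h at 37 C. Viability by CellTiter-Glo ATP luminescence after 30 min at room temperature.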

[13] = Cellular Toxicity (caspase-3) Jurkat (AID 655); conditions: Jurkat caspase-3 activation, luminescence; caspase-3 activation: at 92.2 µM (top of the series), DMSO = 0%, tamoxifen = 100%;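 also: cells exposed to compound for 16 h at 37 °C before reading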; also: potency is read from the fitted curve at half-maximal effect
Method in brief: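 Jurkat cells (5000/well) in complete medium exposed 16 h at 37 C; caspase-3/7 activity read by Caspase-Glo luminescence after 20 min at room temperature. Normalized to DMSO and 100 uM tamoxifen; AC50 from Hill fits.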

[14] = Cellular Toxicity (caspase-3) H-4-II-E (AID 663); conditions: H-4-II-E rat hepatoma, scaled: DMSO 0%, 100 µM tamoxifen 100%; at 92.2 µM (top of the series);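 also: cells exposed to compound for 16 hr before readout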
Method in brief: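 Apoptosis induction is scored as increased luminescence from caspase 3/7 substrate cleavage in rat hepatoma H-4-II-E cells exposed to compound for 16 hr. Activity is scaled between DMSO and 100 uM tamoxifen.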

[15] = molecular target: Thyroid hormone receptor beta (Homo sapiens) (UniProt P10828); experiment: qHTS assay for small molecule agonists of thyroid hormone receptor beta signaling (AID 588545; calls by dose curve; also: potency is read from the fitted curve at half-maximal effect;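 as to activation: 0% = DMSO only and 100% = 10 nM T3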)
Method in brief: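 TR-UAS-bla GripTite HEK 293 cells (2500/well, medium with 2% charcoal/dextran FBS) were treated in agonist mode for 18 h at 37 C, titrated. Beta-lactamase was read by CCF4 ratio after 2 h; normalized to 10 nM T3 (100%) and DMSO, Hill-fitted for EC50 and efficacy.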

[16] = Cell Viability - LYMP2-013 (AID 970); also: nearly all actives have a fitted effect of over 55% in size; also: potency is read from the fitted curve at half-maximal effect
Method in brief: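 Human lymphoblastoid cells, 2500/well, were preincubated 5 hr at 37 C, then treated with compounds for 24 hr at 37 C in complete medium. Intracellular ATP was read by CellTiter-Glo luminescence; AC50 from Hill-equation fits of concentration-response data.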

[17] = Cell Viability - LYMP2-014 (AID 983); also: nearly all actives have a fitted effect of over 50% in size; also: potency is read from the fitted curve at half-maximal effect
Method in brief: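 Human lymphoblastoid cells (2500/well) were pre-incubated 5 hr at 37 C, then exposed to compounds in complete medium for 24 hr at 37 C. Intracellular ATP was read by CellTiter-Glo luminescence after 30 min at room temperature; AC50 from Hill fits.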

[18] = Cell Viability - LYMP2-026 (AID 989); also: nearly all actives have a fitted effect of over 50% in size; also: potency is read from the fitted curve at half-maximal effect
Method in brief: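 Human lymphoblastoid cells (2500/well) in complete medium were preincubated 5 hr at 37 C, then exposed to compounds for 24 hr at 37 C. Cellular ATP was read by CellTiter-Glo luminescence; AC50 from Hill-equation fits of concentration-response data.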

[19] = molecular target: Estrogen receptor (Homo sapiens) (UniProt P03372); experiment: qHTS assay for small molecule antagonists of estrogen receptor alpha signaling (AID 588513; active = well fitted curve in the direction sought with a large enough effect in the signal ratio, with a control signal flat, not every such curve was filed as active; inconclusive = small, poorly fitted or top-dose-only effect, or effect the other way, or a change in a side signal; inactive = no such curve, though single readings can be large or run the other way; the % refers to the signal ratio; also: potency is read from the fitted curve at half-maximal effect)
Method in brief: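 ER-alpha-UAS-bla GripTite HEK 293 cells in 2% charcoal/dextran-treated FBS medium; compounds titrated (1:2, duplicate), then stimulated with 0.5 nM 17-beta-estradiol for 18 h at 37C. CCF4 beta-lactamase fluorescence; Hill-fit IC50 and efficacy.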

[20] = qHTS assay for small molecule activators of the p53 signaling pathway (AID 651743; active = well fitted activation curve with a large enough effect in the signal ratio, not every such curve was filed as active; inconclusive = small, poorly fitted or top-dose-only effect, or a change in a side signal; the % refers to the signal ratio; also: potency is read from the fitted curve at half-maximal effect; as to activation: % of control where 0% means no effect); conditions: HCT-116 p53RE-bla, beta-lactamase FRET ratio, 16 h; activation: stronger effect = higher value
Method in brief: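 Screen for p53 pathway agonists uses stably transfected p53RE-bla HCT-116 cells, 4,000 per well, treated 16 h at 37 C with compounds in DMSO.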

Sequence of Nuclear receptor ROR-gamma (Homo sapiens) (P51449 whole entry, looked up): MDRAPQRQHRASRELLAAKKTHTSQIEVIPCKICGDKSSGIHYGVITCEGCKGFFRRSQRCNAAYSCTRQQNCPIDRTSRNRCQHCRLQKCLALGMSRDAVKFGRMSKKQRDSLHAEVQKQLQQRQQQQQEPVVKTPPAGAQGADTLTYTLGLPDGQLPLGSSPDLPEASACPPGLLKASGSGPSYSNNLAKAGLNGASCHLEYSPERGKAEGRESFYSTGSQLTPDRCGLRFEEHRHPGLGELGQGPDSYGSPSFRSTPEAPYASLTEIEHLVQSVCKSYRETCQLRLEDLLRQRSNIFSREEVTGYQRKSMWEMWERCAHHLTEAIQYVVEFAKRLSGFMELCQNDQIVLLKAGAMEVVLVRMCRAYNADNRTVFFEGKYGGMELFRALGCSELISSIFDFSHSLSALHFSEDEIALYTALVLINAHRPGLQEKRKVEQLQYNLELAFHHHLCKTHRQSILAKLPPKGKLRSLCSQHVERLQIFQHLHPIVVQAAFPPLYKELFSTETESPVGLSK
Sequence of Glucocorticoid receptor (Homo sapiens) (P04150 whole entry, looked up): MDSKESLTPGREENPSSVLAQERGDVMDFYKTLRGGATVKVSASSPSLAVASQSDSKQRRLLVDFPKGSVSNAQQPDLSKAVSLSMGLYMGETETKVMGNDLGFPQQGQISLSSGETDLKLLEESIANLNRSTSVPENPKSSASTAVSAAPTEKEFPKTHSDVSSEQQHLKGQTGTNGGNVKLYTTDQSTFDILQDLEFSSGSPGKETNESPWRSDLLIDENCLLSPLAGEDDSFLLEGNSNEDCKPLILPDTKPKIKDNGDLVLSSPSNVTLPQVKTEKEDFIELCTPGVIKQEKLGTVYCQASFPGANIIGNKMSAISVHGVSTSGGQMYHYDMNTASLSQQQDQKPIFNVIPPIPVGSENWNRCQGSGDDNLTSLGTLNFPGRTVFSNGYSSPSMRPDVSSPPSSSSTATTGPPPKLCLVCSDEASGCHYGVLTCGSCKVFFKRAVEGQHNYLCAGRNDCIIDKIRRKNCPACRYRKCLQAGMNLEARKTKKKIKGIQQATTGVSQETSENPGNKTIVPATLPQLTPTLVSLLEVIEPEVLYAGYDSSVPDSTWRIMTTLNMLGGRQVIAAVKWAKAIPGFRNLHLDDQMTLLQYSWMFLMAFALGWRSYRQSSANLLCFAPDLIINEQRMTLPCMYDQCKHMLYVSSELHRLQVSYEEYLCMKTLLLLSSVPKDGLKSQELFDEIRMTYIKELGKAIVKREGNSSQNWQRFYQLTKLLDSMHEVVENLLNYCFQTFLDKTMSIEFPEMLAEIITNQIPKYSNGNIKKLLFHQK
Sequence of Thyroid hormone receptor beta (Homo sapiens) (P10828 whole entry, looked up): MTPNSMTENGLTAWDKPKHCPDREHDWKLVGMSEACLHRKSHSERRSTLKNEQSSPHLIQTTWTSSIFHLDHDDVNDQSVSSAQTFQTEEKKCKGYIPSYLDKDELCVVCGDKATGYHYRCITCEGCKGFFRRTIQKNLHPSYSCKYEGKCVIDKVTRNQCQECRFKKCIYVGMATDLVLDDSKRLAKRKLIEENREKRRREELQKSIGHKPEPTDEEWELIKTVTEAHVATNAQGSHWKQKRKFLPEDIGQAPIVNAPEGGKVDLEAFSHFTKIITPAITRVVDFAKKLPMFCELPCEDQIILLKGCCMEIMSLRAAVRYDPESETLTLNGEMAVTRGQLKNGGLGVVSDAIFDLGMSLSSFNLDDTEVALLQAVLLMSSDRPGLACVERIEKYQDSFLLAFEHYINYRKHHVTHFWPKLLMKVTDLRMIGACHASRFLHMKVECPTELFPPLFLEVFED
Sequence of Peroxisome proliferator-activated receptor delta (Homo sapiens) (Q03181 whole entry, looked up): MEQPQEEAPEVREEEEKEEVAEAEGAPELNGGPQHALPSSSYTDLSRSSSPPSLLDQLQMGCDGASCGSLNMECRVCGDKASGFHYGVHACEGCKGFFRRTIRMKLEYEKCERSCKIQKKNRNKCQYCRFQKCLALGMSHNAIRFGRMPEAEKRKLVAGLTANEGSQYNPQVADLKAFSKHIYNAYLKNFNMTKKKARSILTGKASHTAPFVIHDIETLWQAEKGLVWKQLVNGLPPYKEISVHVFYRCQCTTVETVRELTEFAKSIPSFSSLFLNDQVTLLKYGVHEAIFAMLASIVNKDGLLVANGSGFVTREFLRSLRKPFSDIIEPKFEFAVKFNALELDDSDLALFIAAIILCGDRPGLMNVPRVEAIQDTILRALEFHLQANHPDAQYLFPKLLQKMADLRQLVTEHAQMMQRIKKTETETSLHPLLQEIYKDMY
Sequence of Voltage-gated inwardly rectifying potassium channel KCNH2 (Homo sapiens) (Q12809 whole entry, looked up): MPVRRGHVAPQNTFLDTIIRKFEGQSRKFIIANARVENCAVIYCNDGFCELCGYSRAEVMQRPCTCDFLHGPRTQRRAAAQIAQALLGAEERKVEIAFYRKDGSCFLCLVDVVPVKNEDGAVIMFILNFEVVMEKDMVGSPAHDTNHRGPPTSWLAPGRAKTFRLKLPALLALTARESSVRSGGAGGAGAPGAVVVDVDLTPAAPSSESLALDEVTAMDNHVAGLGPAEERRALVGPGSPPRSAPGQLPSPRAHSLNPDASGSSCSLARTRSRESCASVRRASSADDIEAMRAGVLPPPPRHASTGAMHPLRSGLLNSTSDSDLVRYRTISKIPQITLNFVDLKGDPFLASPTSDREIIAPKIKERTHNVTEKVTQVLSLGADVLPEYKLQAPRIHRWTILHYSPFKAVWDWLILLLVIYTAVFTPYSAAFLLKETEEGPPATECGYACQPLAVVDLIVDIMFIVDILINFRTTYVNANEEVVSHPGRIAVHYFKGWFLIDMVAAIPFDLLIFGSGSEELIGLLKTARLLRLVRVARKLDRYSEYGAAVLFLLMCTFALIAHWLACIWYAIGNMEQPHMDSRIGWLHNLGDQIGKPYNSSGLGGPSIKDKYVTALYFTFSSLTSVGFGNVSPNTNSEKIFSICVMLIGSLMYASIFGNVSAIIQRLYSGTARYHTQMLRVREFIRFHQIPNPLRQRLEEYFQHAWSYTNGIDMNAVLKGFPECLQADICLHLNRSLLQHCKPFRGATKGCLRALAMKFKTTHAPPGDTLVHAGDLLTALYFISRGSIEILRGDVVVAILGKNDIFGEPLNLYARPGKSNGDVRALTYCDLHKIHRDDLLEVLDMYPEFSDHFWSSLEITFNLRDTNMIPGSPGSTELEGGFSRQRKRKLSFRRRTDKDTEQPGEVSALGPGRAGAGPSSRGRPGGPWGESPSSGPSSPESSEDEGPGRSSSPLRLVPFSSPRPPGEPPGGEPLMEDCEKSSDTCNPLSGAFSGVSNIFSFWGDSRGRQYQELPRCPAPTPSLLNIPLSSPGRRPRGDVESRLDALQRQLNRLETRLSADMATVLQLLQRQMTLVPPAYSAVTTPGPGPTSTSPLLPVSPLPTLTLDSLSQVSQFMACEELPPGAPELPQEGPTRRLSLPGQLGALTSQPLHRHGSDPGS
Sequence of Estrogen receptor (Homo sapiens) (P03372 whole entry, looked up): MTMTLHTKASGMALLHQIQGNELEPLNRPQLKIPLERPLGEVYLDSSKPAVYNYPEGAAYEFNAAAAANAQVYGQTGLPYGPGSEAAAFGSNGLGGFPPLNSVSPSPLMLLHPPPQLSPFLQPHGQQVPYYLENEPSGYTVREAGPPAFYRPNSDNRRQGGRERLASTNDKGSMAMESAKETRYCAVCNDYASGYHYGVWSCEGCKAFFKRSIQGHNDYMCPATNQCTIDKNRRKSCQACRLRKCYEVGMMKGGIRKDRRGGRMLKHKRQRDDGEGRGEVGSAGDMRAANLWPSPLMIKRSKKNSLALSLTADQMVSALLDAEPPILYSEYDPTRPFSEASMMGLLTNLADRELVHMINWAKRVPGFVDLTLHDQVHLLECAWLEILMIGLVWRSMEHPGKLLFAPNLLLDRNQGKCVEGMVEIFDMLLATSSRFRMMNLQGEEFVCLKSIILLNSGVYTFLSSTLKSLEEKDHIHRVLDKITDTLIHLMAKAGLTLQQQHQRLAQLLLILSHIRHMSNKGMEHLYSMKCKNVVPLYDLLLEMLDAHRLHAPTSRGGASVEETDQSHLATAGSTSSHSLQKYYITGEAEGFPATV
Sequence of Vitamin D3 receptor (Homo sapiens) (P11473 whole entry, looked up): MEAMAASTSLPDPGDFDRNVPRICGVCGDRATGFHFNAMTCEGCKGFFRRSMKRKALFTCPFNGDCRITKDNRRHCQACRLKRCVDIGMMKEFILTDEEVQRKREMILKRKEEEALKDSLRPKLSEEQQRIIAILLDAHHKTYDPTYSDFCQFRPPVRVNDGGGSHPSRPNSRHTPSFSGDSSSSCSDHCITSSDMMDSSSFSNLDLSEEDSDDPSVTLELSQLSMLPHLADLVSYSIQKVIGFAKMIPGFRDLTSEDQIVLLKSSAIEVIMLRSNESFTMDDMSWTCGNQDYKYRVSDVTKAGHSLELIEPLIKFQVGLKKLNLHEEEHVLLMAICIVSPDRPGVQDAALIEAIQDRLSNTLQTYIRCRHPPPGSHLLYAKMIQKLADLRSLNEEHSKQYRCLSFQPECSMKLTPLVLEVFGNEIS

O=C1C2(Cl)C3(Cl)C4(Cl)C(Cl)(Cl)C5(Cl)C3(Cl)C1(Cl)C5(Cl)C24Cl (configuration not stated)
Potency [1]: 31.6 µM (active) | Potency [2]: 20 µM (active) and 15.8 µM (active) | Potency [3]: 39.8 µM (active) | activation [4]: -3.98% and -15.4% | outcome [5]: inactive | outcome [6]: inactive | Potency [7]: 17.8 µM (active) and 28.2 µM (active) | Potency [8]: 66.8 µM (active) | Potency [9]: 3.35 µM (active) and 10.6 µM (active) | Potency [10]: 9.44 µM (active) and 10.6 µM (active) | Potency [11]: 26.6 µM (active) and 29.8 µM (active) | max response [12]: -22.6% and -16.2%

CC(=O)[O-].CC(=O)[O-].O.O.[Cd+2]
caspase-3 activation [13]: 4.84% | caspase-3 activation [14]: 0.407% | Potency [1]: inactive | Potency [2]: inactive | Potency [15]: inactive | Potency [9]: inactive | Potency [11]: 8.41 µM (active)

Oc1c(Br)c(Br)c(Br)c(Br)c1Br
Potency [13]: 31.6 µM (active) | caspase-3 activation [14]: 10.1% | Potency [1]: inactive | Potency [2]: inactive | Potency [3]: inactive | Potency [16]: inactive | Potency [17]: inactive | Potency [18]: inactive | Potency [19]: 39.8 µM [inconclusive] (active) | activation [4]: 3.02% | outcome [5]: inactive | outcome [6]: inactive | Potency [7]: inactive | Potency [9]: 33.5 µM (active) | Potency [11]: inactive | max response [12]: -15.8%

CCCCCCCCn1sccc1=O
caspase-3 activation [14]: -3.17% | Potency [1]: 12.6 µM (active) | Potency [2]: 5.01 µM (active) | Potency [3]: 3.98 µM (active) | Potency [16]: 15.8 µM (active) | Potency [17]: 10 µM (active) | Potency [18]: 3.98 µM (active) | Potency [19]: 14.1 µM [inconclusive] (active) | outcome [5]: inactive | outcome [6]: inactive | Potency [15]: inactive | Potency [8]: 66.8 µM (active) and 54.5 µM (active) | activation [20]: -5.11% | Potency [10]: 11.9 µM (active)

C(=NC1CCCCC1)=NC1CCCCC1
caspase-3 activation [14]: 91.9% (active) | Potency [1]: inactive | Potency [19]: inactive | outcome [5]: inactive | outcome [6]: inactive | Potency [15]: inactive | Potency [8]: 24.3 µM (active) | activation [20]: 5% | Potency [9]: inactive | Potency [10]: 18.8 µM (active)

c1ccc2cc3c(cc2c1)-c1cccc2cccc-3c12
caspase-3 activation [13]: -1.28% | caspase-3 activation [14]: 0.959% | Potency [1]: inactive | Potency [2]: inactive | Potency [3]: inactive | Potency [16]: inactive | Potency [17]: inactive | Potency [18]: inactive | Potency [19]: inactive | Potency [4]: 15.8 µM (active) | Potency [15]: 7.94 µM (active) | Potency [7]: inactive | Potency [8]: 1.88 µM (active) and 1.93 µM (active) | Potency [20]: 6.31 µM (active) and 8.91 µM (active) | Potency [9]: inactive | Potency [10]: inactive | Potency [11]: inactive | max response [12]: 4.38% and -18.8%
